Test results published in the supplement of paper PMC12669032.

These compounds were tested on Fusobacterium nucleatum subsp. animalis (assay: growth AUC relative to DMSO control (median of replicates) (fraction); higher = more growth (less inhibition), active = hit call of the paper). Conditions: 20 µM; 24 h;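 active = AUC reduced over 20% with Padj below 0.05 in at least 2 of 3 replicates; inactive = otherwise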.
Procedure, shortened: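 Gut bacterial monocultures in mGAM were treated with 20 µM compound (1% DMSO) and grown anaerobically at 37 °C in round-bottom 96-well plates from OD600 0.05. OD600 was read hourly for 24 h, with the minimum OD set to 0. Area under the growth curve was normalised to the plate median of solvent-only wells, or to row and column medians on the industrial chemical plate. Each value is the median of three biological replicates, each grown on a separate day.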

SMILES | growth AUC
Nc1cccc(O)c1 | 1 (inactive)
CCc1cccc(C)c1NC(C)C(=O)O (racemic) | 1.04 (inactive)
CCc1ccc(C(c2ccc(CC)cc2)C(Cl)Cl)cc1 | 0.939 (inactive)
CC(C)N(C(=O)CS(=O)CC(=O)O)c1ccc(F)cc1 (configuration not stated) | 0.969 (inactive)
O=[N+]([O-])c1ccc(Oc2c(Cl)cc(Cl)cc2Cl)cc1 | 1.05 (inactive)
CCOC(=O)c1nc(C(Cl)(Cl)Cl)n(-c2ccc(Cl)cc2Cl)n1 | 0.995 (inactive)
Cc1ccc2c(c1)[C@H](Nc1nc(N)nc(C(C)F)n1)[C@@H](C)C2 (some centres not stated) | 0.857 (inactive)
CCCCCCCC(=O)Oc1c(Br)cc(C#N)cc1Br | 0.966 (inactive)
CCNc1nc(N)[nH]c(=O)n1 | 0.953 (inactive)
CN(C)C(=O)Nc1cc(C(C)(C)C)on1 | 0.959 (inactive)
O=C(NC(=O)c1c(F)cccc1F)Nc1cc(C(F)(F)F)cc(C(F)(F)F)c1Cl | 0.989 (inactive)
COC(=O)CSc1cc(N=c2sc(=O)n3n2CCCC3)c(F)cc1Cl | 1.03 (inactive)
CCN(Cc1c(F)cccc1Cl)c1c([N+](=O)[O-])cc(C(F)(F)F)cc1[N+](=O)[O-] | 0.937 (inactive)
CCNC(=O)[C@@H](C)OC(=O)Nc1ccccc1 | 1.05 (inactive)
CON=C(Cc1cccnc1)c1ccc(Cl)cc1Cl | 1.03 (inactive)
COC(=O)Nc1ccc(Cl)c(Cl)c1 | 0.926 (inactive)
CC[N+](CC)(CC(=O)Nc1c(C)cccc1C)Cc1ccccc1.O=C([O-])c1ccccc1 | 1.02 (inactive)
